Screening data as filed in PubChem BioAssay.
IDE inh: cellular human IDE inhibition. P14735. HEK cells, FAbetaB cleavage, fluorescence polarization. inhibition, % at 5.59 µM. hit rate 0.41% among 320,000. AID 434962;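 active = percent inhibition above the average of all tested compounds plus 3 SD, set per screening campaign, cut at about 16% in these data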;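 note: IDE supplied by intact live HEK cells; FP after avidin binding of uncleaved biotin substrate so inhibition keeps polarization high; 0% = DMSO wells and 100% = 60 µM reference IDE inhibitor Ii1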
SKKanGAS inh: blocks kanamycin growth of S. pyogenes SKKanGAS strain | BacTiter-Glo, 6 h | inhibition, % at 7.5 µM | hit rate 1.3% among 300,000;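 active = mean replicate score, as percent of positive control median, at least 50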;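 note: strain carries kanamycin resistance gene driven by streptokinase promoter and grows in 40 µg/ml kanamycin; loss of luminescence reflects streptokinase promoter inhibition or plain growth inhibition; 0% = median of DMSO wells and 100% = positive control at its reference dose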
PP1 counter: blocks human PP1-alpha phosphatase, a PP5 counter-screen | P62136 | purified PP1alpha, OMFP fluorescence | inhibition, % at 6.7 µM | hit rate 0.9% among 320,000;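 active = inhibition above the mean inhibition of all tested compounds plus 3 SD, computed separately for each screening campaign, cut at about 15% in these data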
Granule exo inh: lytic granule exocytosis inhibition; TALL-104 LAMP-1 surface exposure, flow cytometry; cells stimulated with thapsigargin and PMA; AID 651702; hit rate 0.66% among 360,000; inhibition, % at 10 µM;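 active = inhibition above about 55%, limit read from the data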
PP5 inh: PP5 (human) phosphatase inhibition; P53041; purified PP5c, OMFP substrate fluorescence; inhibition, % at 6.7 µM; hit rate 0.18% among 320,000; AID 1987;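 active = inhibition above the campaign's mean inhibition across all tested compounds plus 3 SD, cut at about 9.5% in these data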;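 note: 0% = DMSO only and 100% = 100 µM cantharidin control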
IDE act: IDE (human) activation, cell-based; HEK cells, FAbeta-B cleavage, fluorescence polarization; 0% vehicle, 100% cell-free pure enzyme wells; hit rate 0.073% among 340,000; activation, % at 5.96 µM; AID 493087;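 active = activation above the mean of all tested compounds plus 3 SD, set per screening campaign, cut at about 17% in these data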
Active calls of the source: *; nt = not tested or not shown. Shown are actives, neighbours in structure and some others; about 2.8% of the full set was active somewhere.

SMILES	IDE inh	SKKanGAS inh	PP1 counter	Granule exo inh	PP5 inh	IDE act
O=C(Nc1cc([N+](=O)[O-])ccc1N1CCCC1)c1ccco1	-4.7	nt	1.3	-1.3	-1.8	5.6
C/C(=N/NS(=O)(=O)c1ccc(Cl)cc1)c1cccc(NC(=O)c2ccc(Cl)cc2Cl)c1	-3.8	64.2*	-1.0	-0.1	5.7	-0.1
Cc1nn(Cc2ccccc2Cl)c2sc(C(=O)Nc3ccccc3N3CCOCC3)cc12	1.9	60.2*	-2.4	-2.2	4.2	-2.9
COC(=O)C[C@H]1CC[C@H](NC(=O)c2cccc(F)c2)[C@@H](CO)O1	nt	nt	nt	-3.8	nt	nt
Cc1ccc(Nc2nc(-c3sc(NC(=O)c4cccc(Cl)c4)nc3C)cs2)cc1	-0.8	20.9	8.2	nt	-0.5	nt
CCc1noc(C)c1C(=O)NC1CC(C)(C)Cc2c1cnn2-c1ccccc1 (centres undefined)	1.7	3.9	0.1	-0.9	4.2	0.1
S=C(NCCSCc1ccc(Cl)c(Cl)c1)Nc1ccccc1	-2.2	51.8*	4.5	1.2	1.4	-4.3
CC(C)NC(=O)N(C)C[C@H]1Oc2cc(C#Cc3ccc(F)cc3)ccc2S(=O)(=O)N([C@H](C)CO)C[C@H]1C	nt	nt	nt	-1.1	nt	nt
CCc1cc(-c2n[nH]c(C)c2Oc2ccc(C(C)C)cc2)c(O)cc1O	1.8	109.3*	-5.0	3.0	8.3	11.4
C=C(C)COc1ccc(-c2nc(N)nc(C)c2-c2ccc(OC)cc2)c(O)c1	0.3	-18.7	3.5	-1.6	5.0	10.5
O=C(NCc1ccccc1)C(C1CC1)n1c(=O)c(-c2cc3ccccc3[nH]2)nc2ccccc21 (centres undefined)	nt	nt	nt	8.1	nt	nt
COc1ccc(Cc2nnc(Nc3ccc(Cl)cc3)[nH]c2=O)cc1	-4.8	-5.0	17.5*	1.1	1.4	3.1
Nc1ccc2nc(-c3ccc(Cl)cc3)[nH]c2c1	-0.4	83.7*	7.6	-0.4	2.6	-2.8
O=C(Nc1ccc2c(c1)OCO2)c1cc(C2CCCN(C(=O)CCc3ccccc3)C2)on1 (centres undefined)	nt	nt	nt	-3.3	nt	nt
Cc1ccc(-n2nc(C(=O)O)cc2-c2ccccc2Cl)cc1	-1.1	-0.3	5.0	1.1	-0.8	4.5
Cc1ccc(/C(O)=C/C(=O)C(=O)NC23CC4CC(CC(C4)C2)C3)cc1	4.1	53.6*	-0.5	-0.5	3.3	2.1
C[C@H](CO)N1C[C@H](C)[C@@H](CN(C)S(=O)(=O)c2cn(C)cn2)Oc2ccc(NC(=O)Cc3ccccc3)cc2C1=O	-4.9	nt	nt	5.1	nt	5.1
C=C(C)COc1ccc(-c2nc(N)ncc2-c2ccc(Cl)cc2)c(O)c1	-1.6	99.0*	1.5	-10.9	2.7	6.2
O=C(O)c1ccc(N/N=C/c2ccc(OC(=O)c3ccccc3Cl)cc2)cc1	-6.2	63.4*	1.6	-1.3	2.5	4.7
COc1ccccc1N(CCC#N)C(=O)CSc1nnc2ccccn12	4.8	nt	-7.0	-0.8	1.7	5.5
O=C(C[n+]1ccc(C(=O)c2ccccc2)cc1)Nc1cccc([N+](=O)[O-])c1	nt	nt	nt	8.2	nt	nt
Cc1ccc2cccc(NS(=O)(=O)c3ccccc3)c2n1	11.4	54.9*	-0.8	nt	2.4	nt
Cc1cccc(OCCCOc2cccc3cccnc23)c1C	-9.8	57.9*	5.5	-3.5	3.9	5.0
C/C(=N\NC(=O)Cc1c(Cl)cccc1Cl)c1cccnc1	nt	15.2	nt	-4.6	nt	-0.3
CN(C)CCCN(C(=O)c1ccc(S(=O)(=O)N2CCCCCC2)cc1)c1nc2c(F)cc(F)cc2s1	1.6	-6.5	-0.9	8.6	-2.1	-0.9
SMILES	IDE inh	SKKanGAS inh	PP1 counter	Granule exo inh	PP5 inh	IDE act
Cc1ccc2nc(Cl)c3nnnn3c2c1	5.1	-1.5	-0.3	27.2	1.2	-5.2
Cc1cccc(C)c1NC(=O)CN(C)CC(=O)Nc1sc2c(c1C(N)=O)CCC2	-1.2	49.5*	-3.5	6.5	0.1	6.4
CN(C)c1ccc(N=Cc2nc(-c3ccccc3)oc2OC(=O)c2ccccc2)cc1	5.6	5.7	1.3	-2.7	-0.4	-0.5
O=C(Nc1ccccc1)Nc1cc(OCC(F)(F)F)cc(OCC(F)(F)F)c1	nt	51.7*	nt	31.1	nt	-3.7
COc1cc2c(cc1NC(=O)c1cc(-c3cccnc3)nc3ccc(C)cc13)oc1ccccc12	7.1	9.4	-2.6	-4.2	1.5	1.3
Cc1ccc(C(=O)N/N=C/c2cc(Br)ccc2O)cn1	9.5	68.6*	-3.4	-2.6	-3.0	-3.1
Cc1c(Cl)cnn1CC(=O)NC1C(=O)N2C(C(=O)O)=C(CSc3nnnn3C)CSC12 (centres undefined)	1.4	120.4*	0.8	15.9	-1.8	-1.0
COc1cc(/C=C2\COC/C(=C\c3ccc(O)c(OC)c3)C2=O)ccc1O	-5.5	15.6	0.0	64.4*	1.5	4.6
O=C(Nc1ccccc1)c1nnsc1S(=O)c1ccc(Cl)cc1 (centres undefined)	9.4	73.0*	2.2	60.3*	0.9	-19.8
O=C(NCCCO)c1ccc2nc(-c3ccco3)c(-c3ccco3)nc2c1	nt	nt	nt	0.7	nt	2.5
CCn1ccc(C(=O)NC2C(=O)N3C(C(=O)O)=C(C)CSC23)n1 (centres undefined)	5.0	-6.0	-0.8	-0.8	-0.7	-1.7
O=C(Nc1ccc2ccccc2c1)c1ccc(NS(=O)(=O)c2ccc(Br)s2)cc1	-1.0	96.1*	2.9	7.3	0.8	-4.1
COc1ccc(C(=O)N/C(=C\c2cn(S(=O)(=O)N(C)C)c3ccccc23)C(=O)NC(C)C)cc1	-0.7	-12.8	-4.0	4.0	1.1	5.3
N#Cc1ccc(-c2ccccc2)nc1SCC(=O)c1cccc(Cl)c1	1.1	-0.1	13.1	-3.0	4.5	4.3
Cc1nc(N)nc(N)c1CCCc1ccc(Cl)c(Cl)c1	3.8	109.0*	6.9	44.3	2.8	9.1
CC1=CC(C)C(/C=N/N=C(N)N)C(C)C1 (centres undefined)	4.3	0.2	0.5	-5.2	1.4	8.1
O=C(COc1ccccc1Cl)Nc1ccc2[nH]c(=O)[nH]c2c1	nt	nt	nt	-1.9	nt	1.3
CN1CC(=O)N(CC(=O)Nc2cccc3ccccc23)C1=O	-4.9	nt	nt	-0.2	nt	1.8
COc1ccc(C(=O)NC(=S)NNC(=O)COc2ccccc2)cc1	-1.5	88.4*	2.1	-2.2	2.5	1.9
O=C(OCc1ccccc1)c1cccc(-c2nnn(Cc3ccccc3)n2)c1	3.7	54.6*	6.0	-2.1	2.9	-4.5
O=C(N/N=C/c1c[nH]c2ccccc12)c1ccn(Cc2ccc(Cl)cc2Cl)n1	10.8	54.7*	3.8	0.0	5.8	-0.6
CC(/C=C/c1ccc(O)cc1)=NNc1ccccc1	nt	nt	nt	59.0*	nt	4.2
